“And” between values parts separate entries of the source, which are not always exact repeats. Equal entries are not always repeated. Records with an inconclusive call do not appear. The source made the active and inactive calls. Unless noted, calls come from the whole dose curve.

Ten compounds from PubChem BioAssay (NCATS) can be followed below.

Experiment [1] addresses Peroxisome proliferator-activated receptor gamma (Homo sapiens) (UniProt P37231). Description: qHTS assay for small molecule agonists of peroxisome proliferator-activated receptor gamma signaling (AID 588536; active = well fitted curve in the direction sought with a large enough effect in the signal ratio, with a control signal flat, not every such curve was filed as active; the % refers to the signal ratio;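 note: 0% = DMSO basal wells and 100% = rosiglitazone at 2 µM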). In a few lines: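 PPAR-gamma-UAS-bla HEK293 cells in medium with 1% charcoal/dextran-treated FBS were exposed to compounds for 16 h at 37 C. Beta-lactamase activity was read with CCF4 substrate (405 nm excitation, 460/530 nm emission).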
A general note: qHTS replaces the single test concentration by a dilution series.

Experiment [2] deals with Vitamin D3 receptor (Homo sapiens) (UniProt P11473). Description: qHTS assay for small molecule antagonists of vitamin D receptor signaling (AID 588541).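 Note: receptor activated by calcitriol during compound treatment; series mostly up to about 77 µM; % is set by controls: 0 for no effect and ±100 for the full control effect.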 An outline of the steps:
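VDR-UAS-bla HEK293T cells (2000/well, 2% charcoal-stripped FBS) were treated with titrated compounds plus 1-alpha,25-dihydroxyvitamin D3 (50 nM or 3 nM final) for 16 h at 37 C. CCF4 beta-lactamase fluorescence was read; Hill fits gave IC50.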

For experiment [3] the target is unchanged. Description: qHTS assay for small molecule agonists of vitamin D receptor signaling (AID 588543).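 Note: 0% = DMSO basal and 100% = reference agonist control.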 An outline of the steps:
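Agonist-mode beta-lactamase reporter: HEK293T VDR-UAS-bla cells in charcoal-stripped 2% FBS, compound series 16 h 37 C, CCF4 2 h RT. EC50 from Hill fit, scaled against DMSO and 50 nM calcitriol control.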

Experiment [4] can be described thus: qHTS assay for small molecule antagonists of retinoid X receptor alpha signaling (AID 588546; active = well fitted inhibition curve with a large enough effect in the signal ratio, with a control signal flat, not every such curve was filed as active; the % refers to the signal ratio; note: potency is the fitted concentration of half-maximal effect;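 for max response: cells stimulated with 9-cis-retinoic acid as agonist; % is set by controls: 0 for no effect and ±100 for the full control effect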). The following applies: HEK293T RXRa-UAS-bla, beta-lactamase ratio, antagonist mode; measured here: W530 green channel, cytotoxicity proxy. In a few lines: (§1)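 Beta-lactamase reporter inhibition, read as CCF4 fluorescence ratio (ex 405, em 460/530 nm) after 2 h at RT. HEK293T UAS-bla cells, 2500/well, were stimulated with 9-cis-RA at 500 or 100 nM final alongside test compound for 18 h at 37 C.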

Experiment [5] concerns the target Retinoic acid receptor RXR-alpha (Homo sapiens) (UniProt P19793). The description is as above. The following applies: HEK293T RXRa-UAS-bla, beta-lactamase ratio, antagonist mode. In a few lines: as §1
Experiment [6] has as its target Thyroid hormone receptor beta (Homo sapiens) (UniProt P10828). Briefly: qHTS assay for small molecule antagonists of thyroid hormone receptor beta signaling (AID 588547; active = well fitted inhibition curve with a large enough effect in the signal ratio, with a control signal flat, not every such curve was filed as active; the % refers to the signal ratio;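 note: cells stimulated with 0.4 nM T3 agonist during compound exposure; series mostly up to about 77 µM; % is set by controls: 0 for no effect and ±100 for the full control effect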). The following applies: TR-UAS-bla HEK293, beta-lactamase ratio, antagonist mode, 18 h. An outline of the steps: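 TR-UAS-bla GripTite HEK293 cells in 2% charcoal/dextran FBS medium were preincubated 4 h at 37 C, given compound (0.59 nM to 92 uM) plus 0.4 nM T3 (final) for 18 h, then CCF4 for 2 h at RT; Hill fit gave IC50.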

Experiment [7] deals with Voltage-gated inwardly rectifying potassium channel KCNH2 (Homo sapiens) (UniProt Q12809). Description: qHTS Assay for Small Molecule Inhibitors of the Human hERG Channel Activity (AID 588834; active = well fitted curve in the direction sought with a large enough effect; an effect the other way counts as inactive or inconclusive;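 note: top concentration of the series differs between compounds; % is set by controls: 0 for no effect and ±100 for the full control effect; lower thallium flux fluorescence means stronger hERG block; nearly all actives have a fitted effect of over 50% in size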). In a few lines: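 Kinetic FDSS fluorescence; U2OS + hERG BacMam (~100 virus particles/cell); FluxOR Tl+ flux; ~10 min cpd; AC50 (Hill).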
The nature of experiment [8]: S16 Schwann cell viability assay (CellTiter-Glo assay) (AID 624031; active = well fitted curve in the direction sought with a large enough effect; an effect the other way counts as inactive or inconclusive;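 note: cellular ATP luminescence as a viability measure; series mostly up to about 58 µM; plate controls were DMSO-treated cells for no effect and cell-free wells for full effect; nearly all actives have a fitted effect of over 70% in size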). An outline of the steps: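 Native S16 Schwann cells (rat), serum-containing medium, overnight attachment then 24 h drug exposure at 37 °C/5% CO2. CellTiter-Glo ATP signal; normalized to cell-free and vehicle wells.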
(In general: Cellular ATP, detected with luciferase, serves as a proxy for viable cell number.)

Experiment [9] can be described thus: S16 Schwann cell PMP22 intronic element firefly luciferase assay (AID 624032; active = well fitted curve in the direction sought with a large enough effect; an effect the other way counts as inactive or inconclusive;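 note: series mostly up to about 58 µM; plate controls were DMSO for no effect and PTC124 positive control mean for full effect; nearly all actives have a fitted effect of over 30% in size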). In a few lines:
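Rat S16 Schwann cells stably carrying a PMP22 intronic element-driven Fluc reporter were seeded overnight, then exposed to compounds for 24 h at 37 °C. Luminescence was normalized to PTC124 (positive control) and DMSO (0% activity).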

The target in experiment [10] is Peroxisome proliferator-activated receptor gamma (Homo sapiens) (UniProt P37231). Briefly: qHTS assay for small molecule antagonists of peroxisome proliferator-activated receptor gamma signaling (AID 588537; active = well fitted inhibition curve with a large enough effect in the signal ratio, with a control signal flat, not every such curve was filed as active; the % refers to the signal ratio;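 note: reporter cells co-stimulated with 50 nM rosiglitazone agonist during compound treatment; % of control where 0% means no effect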). In a few lines:
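We seeded GeneBLAzer HEK293 reporter cells at 3000 per well, allowed 6-6.5 h attachment at 37 C, then co-treated with test compound titrations and 50 nM rosiglitazone overnight (16 h). Inhibition was quantified from 460/530 nm emission ratios.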

Experiment [11] can be described thus: qHTS assay for small molecule agonists of retinoid X receptor alpha signaling (AID 588544). The following applies: HEK293T RXRa-UAS-bla, beta-lactamase reporter, 18 h; 530 nm emission.
The target in experiment [12] is Retinoic acid receptor RXR-alpha (Homo sapiens) (UniProt P19793). The experiment is described as above.
The target in experiment [13] is Thyroid hormone receptor beta (Homo sapiens) (UniProt P10828). Description: qHTS assay for small molecule agonists of thyroid hormone receptor beta signaling (AID 588545).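 Note: 0% = DMSO only and 100% = 10 nM T3.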 An outline of the steps: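 Beta-lactamase reporter activity under TR response element control is measured in HEK 293 cells after 18 hrs compound exposure. Signal is ratiometric CCF4 fluorescence, 460/530 nm.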

The target in experiment [14] is Glutaminase kidney isoform, mitochondrial (Homo sapiens) (UniProt O94925). Briefly: qHTS for Inhibitors of Glutaminase (GLS): LOPAC Validation (AID 624146; active = well fitted curve in the direction sought with a large enough effect; an effect the other way counts as inactive or inconclusive;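 note: glutamate product detected by oxidase and peroxidase coupled Amplex red fluorescence gain; series mostly up to about 46 µM; % is set by controls: 0 for no effect and ±100 for the full control effect; nearly all actives have a fitted effect of over 60% in size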). In a few lines: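 Glutamate formation by hKGA was monitored fluorometrically using coupled glutamate oxidase, HRP and Amplex Red. Substrate was added as 1 mM L-glutamine solution; incubation was 30 min at RT after an initial read.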

Experiment [15] deals with Glucagon-like peptide 1 receptor (Homo sapiens) (UniProt P43220). Description: qHTS of GLP-1 Receptor Agonists: LOPAC Validation (AID 624148; active = well fitted curve in the direction sought with a large enough effect; an effect the other way counts as inactive or inconclusive;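 note: 0% is about no effect; higher luminescence signal means agonism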). In a few lines:
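HEK293 cells stably co-expressing a cAMP-responsive luciferase reporter and a hypersensitive GLP-1R were plated 12 h at 37 °C and exposed to compounds for 4-6 hr at 37 °C, 5% CO2. Luminescence was read 12 min after adding detection reagent.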

A short description of experiment [16]: qHTS of Nrf2 Activators: LOPAC Validation (AID 624149; active = well fitted curve in the direction sought with a large enough effect; an effect the other way counts as inactive or inconclusive; note: 0% is about no effect). An outline of the steps: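 AREc32_Fluc cells, 1000/well in OPTI-MEM with 5% FBS, grown overnight, then exposed to compounds for 24 hr at 37 deg C, 5% CO2. ARE-driven firefly luciferase read by Steady-Glo luminescence after 30 min at RT.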
A short description of experiment [17]: HTS Assay for Allosteric Antagonists of the Human D2 Dopamine Receptor: Hit Validation in HTRF (AID 624455; active = well fitted curve in the direction sought with a large enough effect; an effect the other way counts as inactive or inconclusive;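 note: stable D1 dopamine receptor cell line scored for blocking the D1 response; % is set by controls: 0 for no effect and ±100 for the full control effect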). In a few lines:
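Hit validation in cells stably expressing the D1 dopamine receptor, run in HTRF format. Compounds were tested for their ability to inhibit the D1-mediated response.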
(TR-FRET usually uses a lanthanide donor and a delayed reading to cut background.)

A short description of experiment [18]: S16 Schwann cell PMP22 intronic element beta-lactamase assay (AID 624044).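 Note: 0% = DMSO and -100% = potassium clavulanate positive control; nearly all actives have a fitted effect of over 15% in size.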 An outline of the steps: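 Rat S16 Schwann cells with beta-Lac driven by a PMP22 intronic element, compound-treated 24 h at 37 °C. LiveBLAzer FRET B/G read: 460 nm normalized to potassium clavulanate vs DMSO; 535 nm FRET as viability; concentration-effect curves classified.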
Experiment [19] has as its target Luciferin 4-monooxygenase (Photinus pyralis) (UniProt P08659). Description: Biochemical firefly luciferase enzyme assay for NPC (AID 624030; active = well fitted curve in the direction sought with a large enough effect; an effect the other way counts as inactive or inconclusive;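 note: purified P. pyralis luciferase at 10 nM with luciferin and ATP substrate; series mostly up to about 59 µM; 0% = DMSO and -100% = full luciferase inhibition by PTC124 control; nearly all actives have a fitted effect of over 70% in size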). In a few lines: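 Counter-screen for direct inhibition of the luciferase enzyme by approved-drug library compounds, run at 10 nM enzyme in 50 mM Tris acetate (final). Luminescence was read within 5 min of enzyme-buffer addition and normalized to PTC124 versus DMSO (0%).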

Vitamin D3 receptor (Homo sapiens), sequence (P11473 whole entry, looked up): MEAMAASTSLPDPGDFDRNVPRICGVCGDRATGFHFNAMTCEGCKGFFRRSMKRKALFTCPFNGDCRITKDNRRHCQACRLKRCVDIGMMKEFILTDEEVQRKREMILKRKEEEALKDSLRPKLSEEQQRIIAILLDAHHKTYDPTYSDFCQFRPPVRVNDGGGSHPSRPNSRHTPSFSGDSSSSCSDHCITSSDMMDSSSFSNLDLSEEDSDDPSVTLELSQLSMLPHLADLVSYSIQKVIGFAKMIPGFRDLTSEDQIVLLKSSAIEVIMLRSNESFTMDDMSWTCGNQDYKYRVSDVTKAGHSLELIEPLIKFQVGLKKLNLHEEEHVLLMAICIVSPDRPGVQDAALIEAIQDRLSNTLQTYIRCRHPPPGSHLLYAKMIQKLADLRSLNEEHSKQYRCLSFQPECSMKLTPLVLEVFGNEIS
Voltage-gated inwardly rectifying potassium channel KCNH2 (Homo sapiens), sequence (Q12809 whole entry, looked up): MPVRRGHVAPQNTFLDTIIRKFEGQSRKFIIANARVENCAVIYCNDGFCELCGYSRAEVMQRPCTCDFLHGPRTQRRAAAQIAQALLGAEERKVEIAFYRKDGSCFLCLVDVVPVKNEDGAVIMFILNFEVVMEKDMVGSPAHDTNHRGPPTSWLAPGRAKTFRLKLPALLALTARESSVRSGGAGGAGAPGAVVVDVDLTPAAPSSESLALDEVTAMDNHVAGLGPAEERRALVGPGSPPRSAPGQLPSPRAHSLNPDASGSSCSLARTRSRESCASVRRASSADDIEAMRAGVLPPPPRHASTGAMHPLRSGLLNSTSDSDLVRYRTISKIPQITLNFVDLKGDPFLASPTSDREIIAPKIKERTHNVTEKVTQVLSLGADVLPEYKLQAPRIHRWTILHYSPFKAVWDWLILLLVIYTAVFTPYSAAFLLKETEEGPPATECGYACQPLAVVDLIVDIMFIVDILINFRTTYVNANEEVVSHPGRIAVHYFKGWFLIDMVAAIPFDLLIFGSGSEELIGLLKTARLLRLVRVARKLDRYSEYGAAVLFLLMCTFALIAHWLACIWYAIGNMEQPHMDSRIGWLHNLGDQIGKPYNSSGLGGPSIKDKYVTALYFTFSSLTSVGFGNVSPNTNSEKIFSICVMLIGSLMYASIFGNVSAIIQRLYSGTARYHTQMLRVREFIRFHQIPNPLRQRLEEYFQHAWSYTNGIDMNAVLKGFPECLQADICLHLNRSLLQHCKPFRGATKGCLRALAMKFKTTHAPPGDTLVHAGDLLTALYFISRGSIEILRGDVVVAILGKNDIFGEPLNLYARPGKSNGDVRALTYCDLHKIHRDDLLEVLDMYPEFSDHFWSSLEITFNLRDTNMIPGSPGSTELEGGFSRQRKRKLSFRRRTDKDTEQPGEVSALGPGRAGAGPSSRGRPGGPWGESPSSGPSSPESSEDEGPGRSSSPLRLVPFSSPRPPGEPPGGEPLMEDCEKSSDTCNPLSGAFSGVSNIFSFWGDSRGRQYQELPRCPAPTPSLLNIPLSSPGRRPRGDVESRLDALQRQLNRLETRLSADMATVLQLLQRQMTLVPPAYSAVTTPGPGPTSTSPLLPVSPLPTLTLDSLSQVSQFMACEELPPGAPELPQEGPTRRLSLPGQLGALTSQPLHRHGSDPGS
Luciferin 4-monooxygenase (Photinus pyralis), sequence (P08659 whole entry, looked up): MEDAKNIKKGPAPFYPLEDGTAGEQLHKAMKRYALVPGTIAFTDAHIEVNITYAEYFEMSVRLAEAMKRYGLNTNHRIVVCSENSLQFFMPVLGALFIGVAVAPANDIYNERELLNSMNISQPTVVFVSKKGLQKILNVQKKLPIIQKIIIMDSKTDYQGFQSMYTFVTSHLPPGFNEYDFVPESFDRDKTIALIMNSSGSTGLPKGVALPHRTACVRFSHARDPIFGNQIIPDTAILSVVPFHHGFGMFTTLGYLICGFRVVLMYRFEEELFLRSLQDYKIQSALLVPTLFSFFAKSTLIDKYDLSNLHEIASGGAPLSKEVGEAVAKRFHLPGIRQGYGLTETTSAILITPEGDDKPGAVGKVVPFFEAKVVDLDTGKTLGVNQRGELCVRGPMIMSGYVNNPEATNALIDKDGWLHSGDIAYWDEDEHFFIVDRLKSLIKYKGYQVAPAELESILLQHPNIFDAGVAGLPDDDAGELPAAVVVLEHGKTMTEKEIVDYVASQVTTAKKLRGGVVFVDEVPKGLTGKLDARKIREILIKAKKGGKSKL
Thyroid hormone receptor beta (Homo sapiens), sequence (P10828 whole entry, looked up): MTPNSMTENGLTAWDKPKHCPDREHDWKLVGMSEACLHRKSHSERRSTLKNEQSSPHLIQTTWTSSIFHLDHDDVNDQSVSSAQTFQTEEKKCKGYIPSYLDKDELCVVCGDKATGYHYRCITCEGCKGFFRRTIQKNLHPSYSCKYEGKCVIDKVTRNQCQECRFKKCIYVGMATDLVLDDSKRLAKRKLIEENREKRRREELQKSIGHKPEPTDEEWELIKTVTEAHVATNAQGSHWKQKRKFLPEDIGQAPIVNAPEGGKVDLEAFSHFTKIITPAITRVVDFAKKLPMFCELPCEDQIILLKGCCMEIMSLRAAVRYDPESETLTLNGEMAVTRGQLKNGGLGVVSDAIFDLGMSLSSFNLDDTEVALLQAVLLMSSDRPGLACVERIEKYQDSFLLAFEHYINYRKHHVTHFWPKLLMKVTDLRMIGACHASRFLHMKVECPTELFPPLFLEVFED
Retinoic acid receptor RXR-alpha (Homo sapiens), sequence (P19793 whole entry, looked up): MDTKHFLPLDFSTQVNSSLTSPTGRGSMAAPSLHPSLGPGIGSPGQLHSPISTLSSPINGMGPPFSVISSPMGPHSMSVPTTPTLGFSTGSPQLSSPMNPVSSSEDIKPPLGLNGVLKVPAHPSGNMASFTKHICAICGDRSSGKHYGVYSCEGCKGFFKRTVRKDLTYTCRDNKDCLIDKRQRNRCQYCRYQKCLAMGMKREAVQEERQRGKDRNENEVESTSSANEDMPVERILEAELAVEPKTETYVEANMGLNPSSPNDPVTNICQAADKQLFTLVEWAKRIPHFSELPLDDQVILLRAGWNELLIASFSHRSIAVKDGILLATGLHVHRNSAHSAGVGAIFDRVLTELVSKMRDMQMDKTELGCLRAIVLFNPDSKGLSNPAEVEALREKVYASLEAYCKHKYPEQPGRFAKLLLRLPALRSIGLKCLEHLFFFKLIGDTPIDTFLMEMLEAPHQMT
Peroxisome proliferator-activated receptor gamma (Homo sapiens), sequence (P37231 whole entry, looked up): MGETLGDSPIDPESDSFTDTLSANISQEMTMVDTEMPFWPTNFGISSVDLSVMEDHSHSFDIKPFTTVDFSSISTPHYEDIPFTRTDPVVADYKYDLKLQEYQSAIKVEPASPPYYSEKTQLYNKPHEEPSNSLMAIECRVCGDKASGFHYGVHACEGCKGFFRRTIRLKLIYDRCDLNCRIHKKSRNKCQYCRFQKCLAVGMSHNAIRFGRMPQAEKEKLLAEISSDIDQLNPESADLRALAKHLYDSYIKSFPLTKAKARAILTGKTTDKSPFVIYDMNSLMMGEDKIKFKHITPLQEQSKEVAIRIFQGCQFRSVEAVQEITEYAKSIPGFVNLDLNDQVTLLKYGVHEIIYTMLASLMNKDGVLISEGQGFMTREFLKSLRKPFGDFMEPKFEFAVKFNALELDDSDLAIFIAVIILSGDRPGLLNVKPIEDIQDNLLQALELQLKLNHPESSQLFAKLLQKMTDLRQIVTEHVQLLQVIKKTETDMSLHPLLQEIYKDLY
Glucagon-like peptide 1 receptor (Homo sapiens), sequence (P43220 whole entry, looked up): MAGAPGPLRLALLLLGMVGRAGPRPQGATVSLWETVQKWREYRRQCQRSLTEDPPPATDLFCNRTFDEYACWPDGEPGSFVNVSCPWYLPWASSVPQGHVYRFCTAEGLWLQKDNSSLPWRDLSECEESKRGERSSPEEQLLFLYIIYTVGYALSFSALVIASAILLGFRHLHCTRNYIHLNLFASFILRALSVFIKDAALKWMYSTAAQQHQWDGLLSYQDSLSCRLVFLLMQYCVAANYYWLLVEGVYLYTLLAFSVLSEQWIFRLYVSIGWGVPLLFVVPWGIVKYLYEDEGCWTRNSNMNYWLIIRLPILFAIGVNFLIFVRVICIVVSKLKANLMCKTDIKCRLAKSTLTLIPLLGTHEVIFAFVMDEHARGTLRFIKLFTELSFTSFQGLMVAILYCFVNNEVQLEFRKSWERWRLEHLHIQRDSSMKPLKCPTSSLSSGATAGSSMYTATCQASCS
Glutaminase kidney isoform, mitochondrial (Homo sapiens), sequence (O94925 whole entry, looked up, canonical isoform): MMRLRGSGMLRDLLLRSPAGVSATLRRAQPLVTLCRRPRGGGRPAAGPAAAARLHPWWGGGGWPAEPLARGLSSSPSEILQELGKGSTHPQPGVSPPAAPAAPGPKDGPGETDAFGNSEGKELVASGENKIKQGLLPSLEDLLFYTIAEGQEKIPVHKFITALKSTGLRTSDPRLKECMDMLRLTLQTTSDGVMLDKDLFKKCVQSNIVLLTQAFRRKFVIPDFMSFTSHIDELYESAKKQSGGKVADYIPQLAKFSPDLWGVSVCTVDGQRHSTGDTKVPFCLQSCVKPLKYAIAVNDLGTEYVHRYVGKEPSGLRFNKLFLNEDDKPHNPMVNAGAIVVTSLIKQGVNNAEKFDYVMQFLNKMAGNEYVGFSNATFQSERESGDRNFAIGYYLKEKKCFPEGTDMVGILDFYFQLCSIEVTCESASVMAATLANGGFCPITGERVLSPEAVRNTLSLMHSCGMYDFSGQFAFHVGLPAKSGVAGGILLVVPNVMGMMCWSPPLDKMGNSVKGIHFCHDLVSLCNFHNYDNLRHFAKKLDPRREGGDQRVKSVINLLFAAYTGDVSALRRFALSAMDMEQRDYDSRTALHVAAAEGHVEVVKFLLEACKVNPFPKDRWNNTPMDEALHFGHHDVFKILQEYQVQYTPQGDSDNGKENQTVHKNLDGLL

As for `O=[N+]([O-])c1ccc(F)c([N+](=O)[O-])c1`, the result in [1] and in experiment [3] was inactive. Besides, the Potency entry in [2], in experiment [7], in [8] and in experiment [9] was “inactive” throughout. Besides, the max response was -4.46% in [4] and 1.55% (inactive) in experiment [5]. For the same compound, in [6], the activity change % (negative = inhibition) was 5.42% (inactive).

On to `O=C1C=CC(=O)C=C1`, for which the result in experiment [1], in experiment [13] and in experiment [15] was inactive. Further, the Potency result in experiment [10], in experiment [12], in experiment [14], in experiment [16] and in [17] was “inactive” each time. Besides, the max response in experiment [11] was -3.86%; in experiment [4], 4.26%; in experiment [5], -9.47% (inactive). The activity change % (negative = inhibition) in experiment [6] is -10.9% (inactive).

In the case of `O=C/C=C/c1ccccc1`, the result in experiment [1], in [3] and in experiment [13] was inactive. The Potency entry in [10], in experiment [2], in experiment [12], in [7], in [8] and in experiment [18] was “inactive” in each case. The max response is 4.89% and -11.3% in [11]; -5.91% and -8.21% in [4]; 12.1% (inactive) and 26.2% (inactive) in experiment [5]. In addition, in experiment [6], the activity change % (negative = inhibition) was 12.8% (inactive) and -9.11% (inactive).

As to `CCOC(=O)c1ccccc1C(=O)OCC`, the compound was classed as inactive in [1], in experiment [3] and in experiment [13]. For the same compound, the Potency result in [10], in experiment [2], in experiment [12], in experiment [7], in [19] and in experiment [8] was “inactive” each time. In experiment [9], the Potency result is “inactive”. Further, the max response in experiment [11] was -7.23% and 2.92%; in experiment [4], 2.09% and -11.6% and -7.65%; in [5], 8.73% (inactive) and 2.69% (inactive) and 2.16% (inactive). Besides, the activity change % (negative = inhibition) in [6] is 9.23% (inactive) and -2.29% (inactive) and -1.86% (inactive).

Consider `O=CC=O`, for which the compound was classed as inactive in experiment [1] and in experiment [13]. The max response is -3.86% in [11], 5.31% in experiment [4] and 9.93% (inactive) in experiment [5]. Moreover, the Potency result in [12], in [7], in experiment [8], in experiment [9] and in experiment [18] was “inactive” in each case. The activity change % (negative = inhibition) in [6] was -1.9% (inactive).

In the case of `CCCCCCCCOC(=O)c1ccccc1C(=O)OCCCCCCCC`, the result in experiment [1], in experiment [3] and in [13] was inactive. Besides, the Potency result in experiment [10], in [2], in [12], in experiment [7], in experiment [19] and in experiment [8] was “inactive” throughout. Also, the Potency entry in [9] and in experiment [18] was “inactive” in each case. The max response in experiment [11] was -12.6% and -10.6%; in experiment [4], -8.04% and -12.9%; in experiment [5] it was 24.3% (inactive) and -9.86% (inactive). The activity change % (negative = inhibition) in experiment [6] is 0.822% (inactive).

As for `ClC=C(Cl)Cl`, the compound was called inactive in experiment [1] and in experiment [13]. Moreover, the Potency result in [10], in experiment [12], in experiment [19], in experiment [8] and in [9] was “inactive” each time. Also, the max response was -19% in [11]; -0.484% and -8.25% in experiment [4]; 5.36% (inactive) and -18.5% (inactive) in [5]. Also, the activity change % (negative = inhibition) in experiment [6] is -2.56% (inactive).

Take `Oc1cc(Cl)c(Cl)cc1Cl`: the compound was classed as inactive in experiment [1] and in experiment [13]. The Potency entry in experiment [10], in [12], in experiment [7], in experiment [19], in experiment [9] and in experiment [18] was “inactive” in each case. Further, the max response was -8.67% in experiment [11]; -1.91% and -9.59% in experiment [4]; -11.3% (inactive) and 1.52% (inactive) in experiment [5]. In experiment [6], the activity change % (negative = inhibition) was 5.32% (inactive) and 6.79% (inactive).

For the compound `CC[C@H](C)[C@H]1O[C@]2(C=C[C@@H]1C)C[C@@H]1C[C@@H](C/C=C(\C)[C@@H](O[C@H]3C[C@H](OC)[C@@H](O[C@H]4C[C@H](OC)[C@@H](O)[C@H](C)O4)[C@H](C)O3)[C@@H](C)/C=C/C=C3\CO[C@@H]4[C@H](O)C(C)=C[C@@H](C(=O)O1)[C@]34O)O2`, the call in [3] was inactive. In experiment [4], the max response was -21.4%. In experiment [5], the Potency is 12.6 µM (active). Also, in experiment [7], the Potency entry is “inactive”.

Consider `Cc1ccccc1-n1c(CF)nc2ccc(N)cc2c1=O`, for which the Potency entry in experiment [7] was “inactive”.
